This is a sample that favours compounds with a hit; in the whole collection about 13% have one here.
USP28 inh: inhibitors of human USP28 deubiquitinase; inhibition, % at 25 µM; 47,000 compounds, 3% hits; Ubiquitin carboxyl-terminal hydrolase 28 (Homo sapiens), Q96RU2; purified USP28, Ub-rhodamine cleavage fluorescence, 30 min
USP8 inh: inhibitors of human USP8 deubiquitinase. Ubiquitin carboxyl-terminal hydrolase 8 (Homo sapiens), P40818. purified USP8, Ub-rhodamine cleavage fluorescence, 30 min. inhibition, % at 20 µM. 47,000 compounds, 4.2% hits
USP17 inh: inhibitors of human USP17 deubiquitinase. Ubiquitin carboxyl-terminal hydrolase 17-like protein 5 (Homo sapiens), A8MUK1. purified USP17, Ub-rhodamine cleavage fluorescence, 3 h. inhibition, % at 50 µM. 47,000 compounds, 6.5% hits. AID 1645855, 2021
USP30 block: inhibitors of human USP30 deubiquitinase. Ubiquitin carboxyl-terminal hydrolase 30 (Homo sapiens), Q70CQ3. purified USP30, Ub-rhodamine cleavage fluorescence. 47,000 compounds, 5.3% hits. inhibition, % at 25 µM
USP10 block: inhibitors of human USP10 deubiquitinase; 47,000 compounds, 1.1% hits; purified USP10, Ub-rhodamine fluorescence, 60 min; Ubiquitin carboxyl-terminal hydrolase 10 (Homo sapiens), Q14694; inhibition, % at 20 µM
Target sequence (Q14694 whole entry, looked up): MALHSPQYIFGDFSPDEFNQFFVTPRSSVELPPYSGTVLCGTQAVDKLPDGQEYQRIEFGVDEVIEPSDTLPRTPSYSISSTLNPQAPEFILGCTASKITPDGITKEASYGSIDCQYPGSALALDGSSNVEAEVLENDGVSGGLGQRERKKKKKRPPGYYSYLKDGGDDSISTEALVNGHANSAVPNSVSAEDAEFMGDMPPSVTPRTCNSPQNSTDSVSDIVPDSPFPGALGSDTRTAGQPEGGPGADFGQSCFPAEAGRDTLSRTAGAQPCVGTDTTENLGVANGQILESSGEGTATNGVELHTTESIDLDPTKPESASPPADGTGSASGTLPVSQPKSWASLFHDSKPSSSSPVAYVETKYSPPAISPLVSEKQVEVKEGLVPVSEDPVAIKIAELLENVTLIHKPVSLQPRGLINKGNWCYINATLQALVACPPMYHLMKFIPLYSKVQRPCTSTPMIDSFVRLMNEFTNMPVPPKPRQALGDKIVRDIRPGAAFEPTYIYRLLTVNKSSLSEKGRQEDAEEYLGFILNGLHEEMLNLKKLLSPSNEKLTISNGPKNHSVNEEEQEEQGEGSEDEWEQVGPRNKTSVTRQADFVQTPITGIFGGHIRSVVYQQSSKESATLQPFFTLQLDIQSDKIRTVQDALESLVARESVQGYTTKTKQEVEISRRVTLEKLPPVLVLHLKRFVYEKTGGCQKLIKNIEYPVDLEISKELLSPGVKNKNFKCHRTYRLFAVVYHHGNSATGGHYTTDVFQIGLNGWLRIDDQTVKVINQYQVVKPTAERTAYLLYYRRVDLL
The depositor's hits bear a star; x = no result shown. Rule as the data show it: active = inhibition above about 30%; inactive = the rest.

SMILES	USP28 inh	USP8 inh	USP17 inh	USP30 block	USP10 block
Cc1ccc(Cl)cc1NC(=O)c1cc(-c2ccccn2)n[nH]1	-8	19	73*	-2	23
COc1ccc(NC(=O)C2CCN(c3cncnc3N(C)C)CC2)cc1OC	72*	-11	2	-8	-2
COc1ccc(CNC(=O)c2ccccc2NC(=O)c2ccccc2F)cc1	0	3	10	1	2
CC1(C(=O)NCc2ccccc2)Cn2c(cc3ccccc32)C(=O)N1Cc1cccnc1 (stereo unspecified)	8	29	12	-31	5
Cc1ccc(NC(=O)CSc2nc3c(cc2C#N)C(=O)CCC3)cc1	0	14	55*	0	21
Cc1ccc2c(=O)c(C(=O)N3CCC(C)CC3)c[nH]c2n1	-10	1	-2	-44	-3
CC(C)N1CCN(C(=O)CN2CCC3(CCC2=O)NC(=O)c2ccccc2N3)CC1 (stereo unspecified)	9	32*	19	18	1
COc1ccc(CCNC(=O)CSc2cn(CCNC(=O)c3ccc(F)cc3)c3ccccc23)cc1OC	8	-16	50*	68*	0
COc1ccc(N2CCN(C3=NC(CC(=O)Nc4ccccc4)C(=O)N3)CC2)cc1 (stereo unspecified)	15	36*	36*	25	-1
O=C(CSc1ncnc2c1cnn2-c1ccccc1)Nc1ccccc1-c1ccccc1	11	6	13	31*	3
COc1ccccc1Cc1cccc(C2CCCN2C(=O)c2coc(C)n2)n1 (stereo unspecified)	2	-1	0	15	-2
Cc1cc2nc(C3CCCCN3C(=O)c3c(C)noc3C)cc(=O)n2[nH]1 (stereo unspecified)	-7	-106	-35	1	3
Cc1c(-c2nsc(NC(=O)c3ccc(Cl)cc3)n2)nnn1-c1ccccc1F	64*	86*	39*	86*	43*
CC1=C(c2ccc(C)c(C)c2)S(=O)(=O)NC1=NCC(=O)NCc1ccccc1	x	-4	28	x	2
O=C(Cn1nc2ccc(C(=O)NCc3ccccc3)cn2c1=O)Nc1ccc2c(c1)OCO2	8	1	52*	-22	12
COc1cccc(NC(=O)C(C(=O)Nc2cccc(OC)c2)c2ccccc2)c1	11	20	14	14	8
CCOCC(=O)Nc1ccc(-c2nc3cccnc3s2)cc1	9	-1	9	-5	-1
Cc1c(C(=O)N2CCCC2)cnn1-c1cc(-c2nc(C(C)(C)C)no2)ccn1	-1	2	4	3	-1
CCCCCC1CCC(c2nnc(-c3ccc(F)cc3)o2)CC1 (stereo unspecified)	-4	4	-1	-16	0
COc1ccc(CC2NC(=O)C3(CCN(C(=O)NCc4ccccc4)CC3)NC2=O)cc1 (stereo unspecified)	-6	-55	23	1	1
CC(C)(C)CC(=O)N1CCc2cc(-c3csc(NC(=O)Cn4nnc5ccccc54)n3)ccc21	4	-7	9	-62	-5
COC(=O)c1cc(Br)c(NC(=O)c2ccco2)cc1OC	17	-1	39*	20	1
Cc1nc(C)n(CC2CCCCN2Cc2cccc(C(N)=O)c2)n1 (stereo unspecified)	-11	-2	-10	-7	-1
COC(=O)c1cc(O)cc(OC)c1C(=O)c1c(O)c(Cl)c(C)c(Cl)c1O	15	4	18	10	2
Cc1ccc(NC(=O)Cc2nnc3c(-c4nc(C5CC5)no4)cccn23)cc1F	-9	93*	10	-21	54*
SMILES	USP28 inh	USP8 inh	USP17 inh	USP30 block	USP10 block
CCOc1ccc2ncc(S(=O)(=O)c3ccccc3)c(Nc3ccc(Cl)cc3)c2c1	13	22	10	28	10
Cc1ccc(NC(=O)c2cc(C(C)C)on2)cc1C	42*	6	17	15	2
CCc1nc(-c2ccc(C(=O)Nc3cccnc3)cc2)no1	49*	-6	-4	-7	-2
CCn1c(=O)c2ccccc2n(Cc2nc(-c3ccccc3)no2)c1=O	5	0	8	5	4
Cc1ccc(S(=O)(=O)NCc2nnc(SCc3ccc(C(C)(C)C)cc3)n2C)cc1	9	-10	12	21	9
Cc1cccc(NC(=O)Nc2ccccc2SCc2cc(=O)n3ccccc3n2)c1	1	-2	x	-3	-1
O=C(COc1ccccc1C(=O)Nc1ccccc1)Nc1ccc2[nH]c(=O)[nH]c2c1	0	-6	38*	-27	-2
O=C(CCCC(=O)OCC(=O)c1ccc(F)cc1)Nc1cccc(Cl)c1	15	13	11	3	5
O=C(Cc1c(C(=O)O)[nH]c2ccccc12)NC1CCCc2ccccc21 (stereo unspecified)	7	22	17	1	2
O=C(Cc1ccccc1)N1CCN(c2nc3c(F)cc(F)cc3s2)CC1	6	7	-12	8	1
CC(C(=O)NCc1ccc2c(c1)OCO2)n1nc(-c2ccccc2)c2cc(Cl)ccc21 (stereo unspecified)	16	2	35*	25	0
O=C(NC1CCN(c2nc(-c3cccnc3)nc3ccccc23)CC1)c1cccnc1	52*	6	9	3	1
Cc1nc(N2CCN(C)CC2)ncc1C(=O)NCCCc1ccccc1	11	1	13	18	2
O=C1CN(C(=O)COC(=O)c2cccc(F)c2)c2ccccc2N1	4	2	3	10	1
Cc1nnn(C23CC4CC(CC(C(=O)Nc5ccc6c(c5)OCO6)(C4)C2)C3)n1	9	58*	16	0	4
Cc1ccc(CNC(=O)c2nccnc2NC(=O)c2ccc(C)cc2)cc1	2	5	18	17	7
CCCCOc1ccc(N(C(=O)CCCC(=O)Nc2ccccn2)C(C(=O)NC2CCCC2)c2ccc(F)cc2)cc1 (stereo unspecified)	0	8	-2	2	2
CCn1nc(C)c(S(=O)(=O)N2CCN(C(=O)Cc3ccccc3C)CC2)c1C	-9	1	1	8	0
COC(=S)NC(=O)/C=C/c1ccccc1	17	24	22	32*	8
Clc1ccc(CN2CCc3nc(Nc4ccc5c(c4)OCO5)ncc3C2)cc1	-1	30*	2	-16	6
CC(=O)c1cccc(NC(=O)c2ccc(S(=O)(=O)N(C)Cc3ccccc3)cc2)c1	0	2	44*	11	4
Cc1ccc(Nc2nc(NCc3ccco3)c3ccccc3n2)cc1	67*	31*	82*	60*	9
COC(=O)C1CCN(Cc2cc(=O)oc3cc(OC)ccc23)CC1	-1	8	0	0	2

High-throughput results as filed in PubChem BioAssay.
